HCMV antiviral = qHTS Assay for inhibitors of the human cytomegalovirus (HCMV). HFF cells, HCMV-luciferase reporter, 72 h; hits give low values. activity change, negative = inhibition, % at 57.5 µM. hit rate 4.5% among 410,000. AID 1259415, 2018; in the data active = activity change below about -60%; inconclusive = no clear call, values can overlap the other calls; inactive = above about -39%
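After 16 h attachment at 37C, HFF cells received test compound and HCMV-luciferase (1 PFU/cell); reporter luminescence read 72 h later, data normalized against buffer-only and known inhibitor Salinomycin.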
Lassa entry inh = qHTS for Inhibitors of binding or entry into cells for Lassa Virus; hit rate 1.2% among 300,000; Lassa virus pseudotype entry inhibition, cell reporter; Potency, µM (titrated, usually from 37.9 µM), actives largely listed as inhibitors; calls by dose curve; tested in HEK293 cells; note: nearly all actives have a fitted effect of over 50% in size
FMDV antiviral = High Throughput Screening for Foot and Mouth Disease Virus Antivirals | FMDV antiviral cell-based qHTS | hit rate 1.2% among 410,000 | Potency, µM (highest dose often 57.9 µM), usual class: inhibitors | AID 1159524, 2015; calls by dose curve; tested in HEK293T cells; note: read-out not given here; nearly all actives have a fitted effect of over 45% in size
MARV entry inh = qHTS for inhibitors of binding or entry into cells for Marburg Virus; Marburg virus pseudotyped entry inhibition, cell reporter; Potency, µM (series often up to 37.8 µM), hits mostly inhibitors; hit rate 1.8% among 300,000; AID 540276, 2011; calls by dose curve; tested in HEK293 cells
Each line names hits and unclear results; the compound was inactive in the other large screens. Compounds with a hit are over-represented: about 6.2% of the library has one in this group of screens.

Cc1cccc(-c2nnc3n2N=C(c2ccccc2Br)CS3)c1	HCMV antiviral -83, Lassa entry inh inconclusive, FMDV antiviral inconclusive, MARV entry inh inconclusive
Cc1cccc(CNc2ccc(C(CC(N)=O)NC(=O)Cc3cccc4ccccc34)cc2[N+](=O)[O-])c1 (centres undefined)	HCMV antiviral -79 (no result: Lassa entry inh, MARV entry inh)
CN(C)c1cccc(Oc2nc3c(c(=O)n(C)c(=O)n3C)n2C)c1	none (no result: Lassa entry inh, MARV entry inh)
O=C(NN=C(Cc1ccccc1)Cc1ccccc1)c1ccccc1O	MARV entry inh inconclusive
O=C(NCCc1nnc2ccc(NCc3cccnc3)nn12)c1ccccc1F	none (no result: Lassa entry inh, MARV entry inh)
COc1cc(-c2cc(NC=O)c3ncc(-c4ccccc4)n3c2)cc(OC)c1OC	none (no result: Lassa entry inh, MARV entry inh)
O=C(Nc1ccccn1)c1onc2c1CCCC2	HCMV antiviral inconclusive, Lassa entry inh 7.31µM, FMDV antiviral 14.1µM, MARV entry inh inconclusive
Cc1nc(SCC(=O)c2c[nH]c3ccccc23)n[nH]1	HCMV antiviral -69, Lassa entry inh inconclusive
CCOC(=O)COc1ccc(Br)cc1/C=C/c1[nH]c(=O)[nH]c(=O)c1[N+](=O)[O-]	Lassa entry inh inconclusive, FMDV antiviral 28.2µM, MARV entry inh inconclusive
O=C(Nc1ccc(S(=O)(=O)N2CCCCC2c2cccnc2)cc1)c1ccc(Br)cc1 (centres undefined)	HCMV antiviral -98, Lassa entry inh inconclusive, FMDV antiviral inconclusive (no result: MARV entry inh)
Cc1cc2nn(-c3ccc(F)cc3)nc2cc1N	Lassa entry inh inconclusive, MARV entry inh 5.01µM
Cc1ccc(S(=O)(=O)N2CCN(C(=O)COC(=O)c3ccccn3)CC2)c(C)c1	none
CCC(C)(C)NC(=O)C(c1cccc(OC)c1OC)N(Cc1ccc(OC)cc1)C(=O)CCC(=O)Nc1cc(C)on1 (centres undefined)	MARV entry inh inconclusive
c1ccc(Nc2nc(N3CCCCC3)nc(N3CCNCC3)n2)cc1	Lassa entry inh inconclusive, MARV entry inh 7.3µM (no result: FMDV antiviral)
O=C1CN(C(=O)/C=C/c2ccccc2)CCN1	none
NC(Cc1ccc(C(F)(F)F)cc1)c1csc(NC(=O)Nc2ccccc2Oc2ccccc2)n1 (centres undefined)	HCMV antiviral -102 (no result: Lassa entry inh, MARV entry inh)
CCOc1ccccc1NC(=O)N1CCCc2ccccc21	HCMV antiviral inconclusive
CCOc1ccc(NC(=O)CSc2nc3c(oc4ccccc43)c(=O)n2-c2ccccc2C)cc1	HCMV antiviral -82, MARV entry inh inconclusive (no result: Lassa entry inh)
Cc1cc2c(NCCc3ccccc3)ncnc2s1	HCMV antiviral -88, Lassa entry inh inconclusive, MARV entry inh 7.1µM
COC(=O)[C@H](CC(C)C)NC(=O)Nc1ccc(F)cc1	Lassa entry inh inconclusive
Cn1c(N)c(C(c2ccccc2)c2c(N)n(C)c(=O)n(C)c2=O)c(=O)n(C)c1=O	none
Cc1nnc(-c2ccc(C)c(-c3ccc(C(=O)NCc4ccc(Cl)cc4)cc3)c2)o1	Lassa entry inh 0.628µM (no result: HCMV antiviral, FMDV antiviral, MARV entry inh)
Cc1cc(/C=N/NC(=O)CC#N)c(C)n1-c1ccc([N+](=O)[O-])cc1	HCMV antiviral -91
Cc1ccc(C(=O)Nc2c(-c3cccs3)nc3cc(C)ccn23)cc1	MARV entry inh inconclusive
O=[N+]([O-])c1cc(S(=O)(=O)N2CCCC2)ccc1N/N=C/c1ccccn1	MARV entry inh inconclusive
CCOc1cc(/C=C\c2[nH]c(=O)[nH]c(=O)c2[N+](=O)[O-])ccc1OC(C)CC (centres undefined)	HCMV antiviral -96.7, FMDV antiviral 8.91µM
Cc1nn(Cc2ccccc2Cl)c(C)c1C(=O)Nc1nnc(C2CC2)s1	HCMV antiviral -89.8, Lassa entry inh inconclusive, MARV entry inh 0.891µM
OCCCn1c(-c2ccc(F)cc2)csc1=Nc1ccc(F)cc1	MARV entry inh inconclusive
CCC(O)(c1ccccc1)C(CN1CCOCC1)c1ccccc1 (centres undefined)	none
CCN1C[C@@H]2[C@@H]3C(=O)N(Cc4ccccc4)C(=O)[C@@H]3[C@](Cc3ccccc3)(C1=O)N2C(=O)c1ccc(Cl)cc1	HCMV antiviral -69 (no result: Lassa entry inh, MARV entry inh)
Cc1c(NC(=O)CN2C(=O)NC(C)(c3ccc(OC(F)F)cc3)C2=O)c(=O)n(-c2ccccc2)n1C (centres undefined)	none
O=C(NC1CCN(Cc2ccccc2)CC1)c1cccc(S(=O)(=O)Nc2ccc(Br)cc2)c1	HCMV antiviral -68.6, Lassa entry inh inconclusive, MARV entry inh inconclusive
Cc1ccc([N+](=O)[O-])c(OCCN2CCCCCC2)c1	HCMV antiviral -78.1, MARV entry inh inconclusive
CCCC1=Nc2cc(C(=O)NC3CCC(C)CC3)ccc2Sc2ccccc21 (centres undefined)	HCMV antiviral -76.9, Lassa entry inh inconclusive, MARV entry inh inconclusive
Cc1ccc(C2CC(c3cccs3)=NN2C(=O)CCl)cc1 (centres undefined)	HCMV antiviral -101, Lassa entry inh inconclusive, FMDV antiviral 18µM, MARV entry inh inconclusive
CCCCn1c(NS(=O)(=O)c2ccc(C)cc2)c(S(=O)(=O)c2ccccc2)c2nc3ccccc3nc21	none
Cc1nc(N)sc1-c1csc(Nc2ncccn2)n1	HCMV antiviral -77, MARV entry inh inconclusive
COC(=O)[C@]1(C)N[C@H](c2ccc(-c3cccc(Cl)c3)c(OC)c2)[C@@H]2C(=O)N(C)C(=O)[C@@H]21	HCMV antiviral inconclusive (no result: Lassa entry inh, MARV entry inh)
Fc1cccc(CN(C2=NCCN2)c2c(Cl)cccc2Cl)c1	HCMV antiviral -63 (no result: Lassa entry inh, MARV entry inh)
Cc1ccc(-n2c(SCC(=O)NCc3ccco3)nc3sc4c(c3c2=O)CC(C)(C)SC4)cc1	Lassa entry inh inconclusive
Cc1ccc(-c2nc(CSCC(=O)N3CCCC3)c(C)o2)cc1	HCMV antiviral inconclusive
Cc1cc(Nc2ccccc2)n(-c2ccccc2)n1	MARV entry inh inconclusive
Cc1ccc2c(Cl)cc(Cl)c(OCC(=O)Nc3cccc(S(=O)(=O)N(C)C)c3)c2n1	FMDV antiviral inconclusive
Cc1c(-c2ccc(Cl)cc2)c(=O)oc2c(CN3CCCC3)c(O)ccc12	none (no result: MARV entry inh)
COc1ccc(CCNc2oc(COc3ccc(Br)cc3)nc2C#N)cc1OC	FMDV antiviral 31.6µM (no result: Lassa entry inh, MARV entry inh)
O=C(O)Cn1c(O)c(C2=c3ccccc3=NC2=O)sc1=O	none (no result: Lassa entry inh, MARV entry inh)
COCCNC(=O)C(=O)NCC(c1ccc2c(c1)OCO2)N1CCOCC1 (centres undefined)	none (no result: MARV entry inh)
CC1Cc2cc(S(=O)(=O)NCc3ccccc3)ccc2N1C(=O)C1CC1 (centres undefined)	none (no result: Lassa entry inh, MARV entry inh)
Cc1oc(-c2ccc(Cl)cc2)nc1CN1CCC(C(=O)NCCCN2CCOCC2)CC1	Lassa entry inh inconclusive, MARV entry inh 13µM
COc1ccccc1OCC(=O)O	none
Cc1[nH]n(-c2cccc3ccccc23)c(=O)c1/C=N/NC(=O)c1cccc([N+](=O)[O-])c1	HCMV antiviral -100.7, MARV entry inh inconclusive
O=C(Nc1ccccc1C(=O)N1CCCCCC1)c1ccccc1	HCMV antiviral -64
CC1(C)Cc2c(c(N3CCOCC3)nc3snc(N)c23)CO1	HCMV antiviral -102, FMDV antiviral inconclusive
COc1ccc(/C=C/C(=O)CC(O)(c2ccccc2)C(F)(F)F)cc1 (centres undefined)	HCMV antiviral -100, Lassa entry inh inconclusive, FMDV antiviral 35µM, MARV entry inh inconclusive
COc1ccc(-c2csc(=NCCO)n2-c2ccccc2)cc1	HCMV antiviral inconclusive, FMDV antiviral 18µM, MARV entry inh inconclusive
COc1cccc(-c2ccc3c(c2)N(Cc2cccc(F)c2)C(=O)C(C)S3)c1 (centres undefined)	FMDV antiviral inconclusive (no result: Lassa entry inh, MARV entry inh)
